# Inconclusive results are not listed. Active and inactive are the calls of the source. Unless noted, the call rests on the fitted dose curve; in most records, active means well fitted inhibition curve with a large enough effect; inconclusive means small, poorly fitted or top-dose-only effect; inactive means flat fitted curve, though single readings scatter.
# Assays:
# [1] = qHTS drug screen for cell cycle checkpoint inhibitors in PARPi-resistant BRCA-mutant ovarian cancer cell lines. (AID 1963452; calls by dose curve); details: PEO1/OlaR viability, CellTiter-Glo luminescence, 96 h, stronger effect = lower value
# Outline: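 PEO1, PEO4 and PEO1/OlaR ovarian cancer cells, 600 per well, exposed 96 h at 37C to a dilution series. Viability read by CellTiter-Glo luminescence, normalized to DMSO and empty wells; activity summarized as Z-AUC.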
# [2] = qHTS for identification of novel therapeutic agents for treatment of microphthalmiaassociated transcription factor (MiT) renal cell carcinoma (RCC) (AID 1963991; calls by dose curve; further: potency means the concentration at half of the fitted maximal effect); details: CellTiter-Glo, 48 h; for z-score: stronger effect = lower value
# Outline: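 Three TFE3-fusion RCC cell lines (UOK109, UOK124, UOK145), 500 cells/well, were exposed to the 1912-compound MIPE 4.0 library for 48 hours at 37 C. Viability was read by CellTiter-Glo luminescence, normalised to DMSO (100%) and empty wells (0%), with 11-concentration curve fits.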
# [3] = qHTS profiling for inhibitors of Plasmodium falciparum proliferation (AID 504749); further: potency means the concentration at half of the fitted maximal effect;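 on activity, negative = inhibition: 0% = DMSO vehicle and full inhibition = artemisinin control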; on all read-outs here: nearly all actives have a fitted effect of over 60% in size; details: P. falciparum in erythrocytes, SYBR Green DNA, 72 h; for activity, negative = inhibition: at 28.7 µM (top of the series)
# Outline: (§1)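 Three-day growth assay of blood-stage parasites in erythrocytes (0.3% parasitemia, 2.5% hematocrit) at 37 C, 5% CO2, quantified by SYBR Green DNA staining after overnight detergent lysis.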
# 3D7 = test: as above; details: P. falciparum in erythrocytes, SYBR Green DNA, 72 h; series mostly up to 28.7 µM
# Outline: as §1
# 7G8 = test: as above; details: P. falciparum in erythrocytes, SYBR Green DNA, 72 h; series mostly up to 28.7 µM
# Outline: as §1
# AA1029 = test: as above; details: P. falciparum in erythrocytes, SYBR Green DNA, 72 h; series mostly up to 28.7 µM
# Outline: as §1
# AS120 = test: as above; details: P. falciparum in erythrocytes, SYBR Green DNA, 72 h; series mostly up to 28.7 µM
# Outline: as §1
# ATS189 = test: as above; details: P. falciparum in erythrocytes, SYBR Green DNA, 72 h; series mostly up to 28.7 µM
# Outline: as §1
# ATS95 = test: as above; details: P. falciparum in erythrocytes, SYBR Green DNA, 72 h; series mostly up to 28.7 µM
# Outline: as §1
# C2A = test: as above; details: P. falciparum in erythrocytes, SYBR Green DNA, 72 h; series mostly up to 28.7 µM
# Outline: as §1
# CP185 = test: as above; details: P. falciparum in erythrocytes, SYBR Green DNA, 72 h; series mostly up to 28.7 µM
# Outline: as §1
# CP191 = test: as above; details: P. falciparum in erythrocytes, SYBR Green DNA, 72 h; series mostly up to 28.7 µM
# Outline: as §1
# CP192 = test: as above; details: P. falciparum in erythrocytes, SYBR Green DNA, 72 h; series mostly up to 28.7 µM
# Outline: as §1
# CP194 = test: as above; details: P. falciparum in erythrocytes, SYBR Green DNA, 72 h; series mostly up to 28.7 µM
# Outline: as §1
# CP201 = test: as above; details: P. falciparum in erythrocytes, SYBR Green DNA, 72 h; series mostly up to 28.7 µM
# Outline: as §1
# CP203 = test: as above; details: P. falciparum in erythrocytes, SYBR Green DNA, 72 h; series mostly up to 28.7 µM
# Outline: as §1
# CP211 = test: as above; details: P. falciparum in erythrocytes, SYBR Green DNA, 72 h; series mostly up to 28.7 µM
# Outline: as §1
# CP217 = test: as above; details: P. falciparum in erythrocytes, SYBR Green DNA, 72 h; series mostly up to 28.7 µM
# Outline: as §1
# CP215 = test: as above; details: P. falciparum in erythrocytes, SYBR Green DNA, 72 h; series mostly up to 28.7 µM
# Outline: as §1
# [4] = measured here: PEO1 parental Z-AUC
# [5] = TFE3-RCC UOK109 viability, measured here: UOK109 Z-AUC
# [6] = TFE3-RCC viability, measured here: UOK124 Z-AUC
# [7] = TFE3-RCC viability, measured here: UOK145 Z-AUC
compound,measurement,setting,value
Cn1c(=O)c2c(ncn2CC(O)CO)n(C)c1=O (stereo unspecified),Z-AUC,[1],0.897 (inactive)
same,Z-AUC,[1]; [4],0.956
same,Z-AUC,[1]; measured here: PEO4 Z-AUC,0.893
same,z-score,[2]; [5],0.0441
same,z-score,[2]; [6],0.351
same,z-score,[2]; [7],0.429
Cn1nnc2c(C(N)=O)ncn2c1=O,Z-AUC,[1],1.52 (inactive)
same,Z-AUC,[1]; [4],1.36
same,Z-AUC,[1]; measured here: PEO4 Z-AUC,1.39
same,z-score,[2]; [5],0.106
same,z-score,[2]; [6],0.527
same,z-score,[2]; [7],0.42
same,"activity, negative = inhibition",[3]; parasite line A,6.45% (inactive)
same,"activity, negative = inhibition",[3]; parasite line B,3.99% (inactive)
same,Potency,3D7,inactive
same,Potency,7G8,inactive
same,Potency,AA1029,inactive
same,Potency,AS120,inactive
same,Potency,ATS189,inactive
same,Potency,ATS95,inactive
same,Potency,C2A,inactive
same,Potency,CP185,inactive
same,Potency,CP191,inactive
same,Potency,CP192,inactive
same,Potency,CP194,inactive
same,Potency,CP201,inactive
same,Potency,CP203,inactive
same,Potency,CP211,inactive
same,Potency,CP217,inactive
CN(C)c1ccc(C(=C2C=CC(=[N+](C)C)C=C2)c2ccc(N(C)C)cc2)cc1,Z-AUC,[1],-1.19 (inactive)
same,Z-AUC,[1]; [4],-1.68
same,Z-AUC,[1]; measured here: PEO4 Z-AUC,-1.8
same,Potency,"[2]; TFE3-RCC UOK109 viability, active = Z-AUC below -0.8 in all three lines",1180 nM (active)
same,z-score,[2]; [5],-1.93
same,z-score,[2]; [6],-2.26
same,z-score,[2]; [7],-1.8
same,Potency,[3]; parasite line A,224 nM (active)
same,Potency,[3]; parasite line B,282 nM (active)
same,Potency,3D7,282 nM (active)
same,Potency,7G8,251 nM (active)
same,Potency,AA1029,355 nM (active)
same,Potency,AS120,447 nM (active)
same,Potency,ATS189,282 nM (active)
same,Potency,ATS95,501 nM (active)
same,Potency,C2A,355 nM (active)
same,Potency,CP185,398 nM (active)
same,Potency,CP191,178 nM (active)
same,Potency,CP192,757 nM (active)
same,Potency,CP194,953 nM (active)
same,Potency,CP201,1200 nM (active)
same,Potency,CP211,151 nM (active)
same,Potency,CP215,1510 nM (active)
same,Potency,CP217,251 nM (active)
CCCN[C@H]1CCc2nc(N)sc2C1,Z-AUC,[1],-0.0876 (inactive)
same,Z-AUC,[1]; [4],-1.06
same,Z-AUC,[1]; measured here: PEO4 Z-AUC,-0.574
same,z-score,[2]; [5],0.498
same,z-score,[2]; [6],0.618
same,z-score,[2]; [7],0.718
same,"activity, negative = inhibition",[3]; parasite line A,16.7% (inactive)
same,"activity, negative = inhibition",[3]; parasite line B,18.6% (inactive)
same,Potency,3D7,inactive
same,Potency,7G8,inactive
same,Potency,AA1029,inactive
same,Potency,AS120,inactive
same,Potency,ATS189,inactive
same,Potency,ATS95,inactive
same,Potency,C2A,inactive
same,Potency,CP185,inactive
same,Potency,CP191,inactive
same,Potency,CP192,inactive
same,Potency,CP194,inactive
same,Potency,CP201,inactive
same,Potency,CP203,inactive
same,Potency,CP211,inactive
same,Potency,CP215,inactive
same,Potency,CP217,inactive
CC(C)C1CCC(C(=O)N[C@H](Cc2ccccc2)C(=O)O)CC1 (stereo partly specified),Z-AUC,[1],1.31 (inactive)
same,Z-AUC,[1]; [4],1.43
same,Z-AUC,[1]; measured here: PEO4 Z-AUC,0.601
same,z-score,[2]; [5],0.399
same,z-score,[2]; [6],0.0648
same,z-score,[2]; [7],0.384
COc1ncnc(NS(=O)(=O)c2ccc(N)cc2)c1OC,Z-AUC,[1],1.84 (inactive)
same,Z-AUC,[1]; [4],1.63
same,Z-AUC,[1]; measured here: PEO4 Z-AUC,1.91
same,z-score,[2]; [5],0.466
same,z-score,[2]; [6],0.339
same,z-score,[2]; [7],0.671
same,"activity, negative = inhibition",[3]; parasite line A,-18.9% (inactive)
same,"activity, negative = inhibition",[3]; parasite line B,11.3% (inactive)
same,Potency,7G8,inactive
same,Potency,AA1029,inactive
same,Potency,AS120,inactive
same,Potency,ATS189,inactive
same,Potency,ATS95,inactive
same,Potency,C2A,inactive
same,Potency,CP185,inactive
same,Potency,CP191,inactive
same,Potency,CP192,inactive
same,Potency,CP194,inactive
same,Potency,CP201,inactive
same,Potency,CP203,inactive
same,Potency,CP211,inactive
same,Potency,CP215,inactive
same,Potency,CP217,inactive

# — PubChem BioAssay (NCATS)
